ALR H2O2 inh: inhibitors of human ALR sulfhydryl oxidase, primary screen, biochemical, H2O2 detection, HRP-luminol luminescence, single point | inhibition, % (concentration not given with the values) | purified ALR, DTT oxidation | FAD-linked sulfhydryl oxidase ALR (Homo sapiens), P55789 | AID 485317, 2010 | 290,000 tested, 3.8% active;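 active = mean replicate inhibition above about 79%, with every replicate also reaching it, limit read from the data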
Target sequence (P55789 whole entry, looked up): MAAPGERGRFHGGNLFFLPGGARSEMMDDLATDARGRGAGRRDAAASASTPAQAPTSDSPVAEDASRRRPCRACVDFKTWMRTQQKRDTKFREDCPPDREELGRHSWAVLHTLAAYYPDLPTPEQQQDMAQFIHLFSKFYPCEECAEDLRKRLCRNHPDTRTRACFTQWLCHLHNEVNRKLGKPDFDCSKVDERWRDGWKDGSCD
PfM18AAP inh: PfM18AAP inhibitors, malaria aminopeptidase, primary screen, biochemical, QFRET, recombinant enzyme; M18 aspartyl aminopeptidase (Plasmodium falciparum 3D7); H-Glu-NHMec fluorogenic cleavage; inhibition, % at 7.35 µM; 290,000 tested, 1.2% active; AID 1822, 2009;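 active = inhibition above the campaign mean inhibition over all tested compounds plus 3 SD, cut at about 28% in these data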
HIF act: HIF pathway transcriptional activators, primary screen, cell-based, U2OS HRE-luciferase, luminescence; U2OS HRE-luciferase reporter; normalized: DMSO 0%, desferrioxamine 100%; activation, % at 7.5 µM (by protocol); 300,000 tested, 0.32% active; AID 1910, 2009;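 active = mean activation of at least 10% of the iron chelator positive control signal, with at least half of replicates also reaching 10%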
SUMO Mot1 rescue: yeast Mot1-301 growth rescue at high temperature, primary screen, SUMOylation pathway inhibitor project, S. cerevisiae, ATP luminescence, 38.5C; S. cerevisiae Mot1-301 growth rescue; percent above DMSO median, 100 means doubled; growth rescue, % at 18.8 µM; 320,000 tested, 1% active;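 active = every valid replicate shows activation above 250% relative to neutral control wells; inactive = the rest, any valid replicate at or below 250%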
Yeast Mot1 SUMO: growth restoration of Mot1-301 yeast on galactose, dose response, SUMO pathway inhibitor project, whole organism, S. cerevisiae, ATP luminescence, cherry-picked samples | shares compounds with SUMO Mot1 rescue | S. cerevisiae Mot1-301 galactose growth, 24 h; -100 = growth of slx-deleted rescue strain | growth activity, percent, % at 42 µM | 2,300 tested, under 10 active | AID 493004, 2010;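 active = Signal drops as the depositor expects, and the fitted half-maximal dose is no more than ten times the top valid tested dose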;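 note: more negative values mean stronger growth rescue toward the control strain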
A number is an active result; n = inactive; x = no result given; + = active, no number. A selection: hits, their analogues and other compounds. The true share with any hit is near 5.3%.

SMILES | ALR H2O2 inh | PfM18AAP inh | HIF act | SUMO Mot1 rescue | Yeast Mot1 SUMO
Nc1ccccc1C(=O)Nc1ccc(Cl)cc1Cl | n | n | n | n | x
COC1(OC)N=C(N)C2(C#N)C(c3ccc(C)cc3)C12C#N (stereo not given) | n | n | n | n | x
CCCOC(=O)c1c(NC(=O)/C=C/c2cnn(C)c2C)sc(C(=O)OC)c1C | n | n | n | + | n
CC(=O)NC(C)(CC(=O)c1ccccc1)c1ccccc1 (stereo not given) | n | x | n | n | x
COC(=O)CCC(=O)OC1(C)C(=O)C=C2C=C(C3CC3)N(Cc3ccc4c(c3)OCO4)C=C2C1=O (stereo not given) | n | x | n | 881 | n
COc1ccc(/C=N/Nc2nc(-c3cccnc3)nc3ccccc23)cc1OC | x | n | n | n | x
CCC1(CC)C(=O)C2=C3C1[C@H](C(=O)OC)CC(C(=O)OC)C[C@H]3[C@H]1C(=O)N(c3ccccc3)C(=O)[C@H]1[C@H]2C (stereo not given in full) | n | x | n | n | x
CCn1c(SCC(=O)NC2CCCCC2)nnc1C(C)NC(=O)c1ccccc1F (stereo not given) | n | n | n | + | n
O=C(c1ccco1)N1CCN(c2ncnc3c(-c4ccc(Cl)cc4)nsc23)CC1 | n | n | n | n | x
CCOc1ccc(S(=O)(=O)N(CC)CC(=O)NCc2cccnc2)cc1C | n | n | n | n | x
CCC(C)CCN1C(Nc2ccccc2)=NC[C@@H]1Cc1ccccc1 (stereo not given in full) | n | n | n | n | x
CCOC(=O)[C@H]1[C@H]2COc3ccc(OC)cc3[C@@H]2N2C(=O)c3cc(OC)c(OC)cc3NC(=O)[C@@]12C | x | x | x | n | x
CCCc1cc(=O)oc2cc(OCC(=O)NCCCN3CCOCC3)c(Cl)cc12 | n | n | n | n | x
COc1ccc(SC[C@H](Cc2ccccc2)N2CCN(C)CCC2=O)cc1 | n | x | n | n | x
CCC1ON(c2ccccc2)C2c3nc4ccccc4n3CC12 (stereo not given) | n | x | n | n | x
COC(=O)c1ccccc1SC(CC(=O)c1ccccc1)c1ccc(F)cc1 (stereo not given) | n | n | n | 461 | n
COc1ccc(NC2CCCN(C(=O)c3csc(C)n3)C2)cc1 (stereo not given) | 99.3 | n | n | 774.4 | n
O=S(=O)(NCCN1CCCC1)c1cccc2cccnc12 | n | n | x | 815 | n
COC(=O)c1ccc(CNC(=O)C2CCC(=O)N(CCCc3ccccc3)C2)cc1 (stereo not given) | n | n | n | n | x
COc1cc(CNCCN2CCOCC2)ccc1OCc1ccccc1Cl | n | n | n | 453 | n
CCCCNS(=O)(=O)c1ccc2c(c1)oc(=O)n2CC(=O)OCC | n | n | n | 540.3 | n
CC1CCN(S(=O)(=O)c2ccc(NC(=O)c3cccs3)cc2)CC1 | n | n | n | 415.0 | n
Nc1c(C(=O)CSc2nnc(Cc3ccccc3)o2)c(=O)[nH]c(=O)n1C1CC1 | n | x | x | n | x
Cc1oc(-c2ccccc2)nc1CS(=O)CC(=O)O (stereo not given) | x | n | n | n | x
CC(C)(C)NC(=O)C(c1cccs1)N(Cc1cccs1)C(=O)c1ccc(CN2CCOCC2)o1 (stereo not given) | n | n | n | + | n
SMILES | ALR H2O2 inh | PfM18AAP inh | HIF act | SUMO Mot1 rescue | Yeast Mot1 SUMO
CC(=O)Nc1ccc(S(=O)(=O)NNC(=O)c2ccc([N+](=O)[O-])cc2)cc1 | n | n | n | n | x
NC(=O)C1CCCN(C(=S)Nc2cccc3ccccc23)C1 (stereo not given) | n | n | n | 908.8 | n
CC(C)n1cnnc1SCC(=O)NCC(=O)Nc1ccc(F)cc1 | n | x | x | n | x
CC12CCC(=O)N1C(C(=O)NCc1ccccc1Cl)CS2 (stereo not given) | n | x | n | n | x
COc1ccc(-c2nnn(CC(=O)Nc3sc4c(c3C#N)CCCC4)n2)cc1 | n | n | n | x | x
COc1ccc(C)cc1NC(=O)C12CCC(C)(C(=O)O1)C2(C)C (stereo not given) | n | n | n | 461.1 | n
CCC1CCCCN1C(=O)CSc1nnc(CNC(=O)c2ccco2)o1 (stereo not given) | n | n | n | 361 | n
O=C(OCc1cc(Cl)ccc1OC(F)F)c1ccc([N+](=O)[O-])o1 | n | n | n | n | x
O=C(CSc1nnnn1C1CC1)Nc1ccc(S(=O)(=O)N2CCOCC2)cc1 | n | x | x | n | x
CC(C)=CCc1c(O)cc(O)c2c(=O)c(O[C@@H]3O[C@@H](C)[C@H](O)[C@@H](O)[C@H]3O)c(-c3ccc(O)cc3)oc12 | x | x | n | n | x
O=C(CSc1nnc(CNC(=O)c2ccccc2)o1)NCc1ccco1 | n | n | n | 800 | n
O=c1cnc2cc([N+](=O)[O-])ccc2[nH]1 | n | n | n | 848 | n
CCC(C)NCCOc1ccccc1C (stereo not given) | n | n | n | 385.8 | n
O=C(O)CN(c1ccccn1)S(=O)(=O)c1ccc(Cl)cc1 | n | n | n | 589.2 | n
CC1=CC(C)(C)N2C(=O)C3(NCCc4c3[nH]c3ccccc43)c3cc(C)cc1c32 (stereo not given) | n | n | x | 506.2 | n
O=C(CSc1cccc[n+]1[O-])N1CCc2ccccc21 | x | n | n | 898.4 | n
CC(Sc1nc(O)c(-c2ccccc2)c(=O)[nH]1)C(=O)Nc1ccc(Cl)cc1 (stereo not given) | x | n | n | n | x
O=C(C1CCC(=O)N1Cc1cccnc1)N1CCN(c2ccc(F)cc2)CC1 (stereo not given) | n | n | n | n | x
COc1cc(NC(=S)NC(=O)CCc2ccccc2)cc(OC)c1 | n | n | n | n | x
Cc1noc(C)c1NC(=O)N(C)C[C@H]1Oc2ccc(NC(=O)Nc3ccccc3)cc2C(=O)N([C@H](C)CO)C[C@@H]1C | x | x | x | n | x
CC(NC(=O)COC(=O)c1cc(NS(=O)(=O)c2ccc(Cl)c([N+](=O)[O-])c2)ccc1O)C1CC2CCC1C2 (stereo not given) | n | n | n | n | x
COc1ccccc1OCC(=O)NNC(=O)c1ccc2c(=O)n3c(nc2c1)CCC3 | n | n | n | n | x
C/C(=N\Nc1ccccn1)c1ccc(C#N)cc1 | n | n | n | n | x
CCCc1nc2c(nnn2Cc2ccccc2F)c(=O)[nH]1 | n | n | n | 386.0 | n
O=C(COC(=O)CNC(=O)c1ccccc1)Nc1nnc(-c2ccccc2)o1 | x | x | n | n | x
SMILES | ALR H2O2 inh | PfM18AAP inh | HIF act | SUMO Mot1 rescue | Yeast Mot1 SUMO
CCCCN(CCCNC(=O)c1ccc2nc(N3CCOCC3)sc2c1)Cc1ccccc1 | n | n | n | n | x
CCOC(=O)N1CCN(C(=O)c2ccccc2-c2ccccc2)CC1 | n | n | n | 436.1 | n
CN(C)C(=O)c1cc(C(=O)c2ccc(C(F)(F)F)cc2F)c[nH]1 | n | n | n | 500 | n
O=C(CSc1nc2ncccc2[nH]1)NC1CCCCC1 | n | n | n | 929 | n
c1ccc2c(c1)[nH]c1c(N3CCN(C4CCCCC4)CC3)ncnc12 | n | n | n | 739.1 | n
CCOC(=O)Cn1c(=O)n(Cc2ccco2)c(=O)c2ccc(C(=O)NCCc3ccccc3)cc21 | n | n | n | 370.1 | n
O=C(O)CCC(NC(=O)c1ccc(Cl)cc1)C(=O)O (stereo not given) | n | n | n | + | n
Cc1ccc(C(=O)CSc2ncn[nH]2)cc1 | n | n | n | n | x
COc1ccc(CN2CCNC(=O)C2CC(=O)NC2CCCCC2)c(OC)c1 (stereo not given) | n | n | n | n | x
COc1ccc(N2CCN(C(=O)CNC(=O)Cc3ccc(Cl)cc3)CC2)cc1 | n | n | n | 410.1 | n
CC(=O)c1cccc(NS(C)(=O)=O)c1 | n | n | n | n | x
